# Test results published in PubChem BioAssay (NCATS).
# Records with an inconclusive call do not appear. Entries that show only a call come without a potency. Values without a mark were called inactive. Active and inactive are the calls of the source. Unless noted, calls follow the shape of the dose curve; as a rule, active = well fitted curve in the direction sought with a large enough effect; inconclusive = small, poorly fitted or top-dose-only effect, or another doubt; inactive = no such curve, though single readings can be large; an effect the other way counts as inactive or inconclusive.
# Tests used:
# [1] = target: Calcium and integrin-binding protein 1 (Homo sapiens) (UniProt Q99828); assay: Primary qHTS for Identification of Calcium Integrin Binding Protein 1 (CIB1) Competitor (AID 1508620);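 also: GST tagged CIB1 binding a fluorescein labelled alphaIIb integrin peptide tracer; top concentration of the series differs between compounds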
# Calcium and integrin-binding protein 1 (Homo sapiens), sequence (Q99828 whole entry, looked up): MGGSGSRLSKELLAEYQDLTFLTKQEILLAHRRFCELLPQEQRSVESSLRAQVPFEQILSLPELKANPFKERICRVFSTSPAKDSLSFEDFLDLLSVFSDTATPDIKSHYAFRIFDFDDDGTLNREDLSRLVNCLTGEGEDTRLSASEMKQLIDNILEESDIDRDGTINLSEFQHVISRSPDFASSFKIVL
# Outline: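 CIB1-GST (1 uM final) and compound incubated 15 min at room temperature before adding FITC-alphaIIb peptide tracer (100 nM final). Competition for binding read by fluorescence polarization (ex 480, em 540) after another 15 min at room temperature.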
# [2] = target: Cytochrome P450 2D6 (Homo sapiens) (UniProt P10635); assay: Cytochrome P450 family 2 subfamily D member 6 (CYP2D6) small molecule antagonists: luciferase biochemical (cell-free) qHTS assay (AID 1645840; active = well fitted curve in the direction sought with a large enough effect in the repeat runs; an effect the other way counts as inactive or inconclusive; also: nearly all actives have a fitted effect of over 55% in size; also: potency is read from the fitted curve at half-maximal effect; as to activity change, negative = inhibition: series mostly up to about 57 µM)
# Cytochrome P450 2D6 (Homo sapiens), sequence (P10635 whole entry, looked up): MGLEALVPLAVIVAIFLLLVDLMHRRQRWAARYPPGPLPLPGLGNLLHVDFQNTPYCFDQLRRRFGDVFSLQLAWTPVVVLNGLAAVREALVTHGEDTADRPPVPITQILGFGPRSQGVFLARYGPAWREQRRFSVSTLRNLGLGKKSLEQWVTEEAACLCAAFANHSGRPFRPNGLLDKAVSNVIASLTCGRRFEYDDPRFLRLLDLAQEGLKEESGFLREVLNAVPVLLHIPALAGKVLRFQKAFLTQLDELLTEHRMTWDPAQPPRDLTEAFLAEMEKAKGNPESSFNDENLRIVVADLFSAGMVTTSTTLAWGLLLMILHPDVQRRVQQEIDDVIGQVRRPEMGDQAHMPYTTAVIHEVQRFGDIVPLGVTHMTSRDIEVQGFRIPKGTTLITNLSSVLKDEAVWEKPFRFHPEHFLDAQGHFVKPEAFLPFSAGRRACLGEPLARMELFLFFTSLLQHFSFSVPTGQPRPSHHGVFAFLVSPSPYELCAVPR
# Outline: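 P450-Glo luminescent screen: recombinant CYP2D6 enzyme–proluciferin substrate mix preincubated with compound 10 min at room temperature, then NADPH regeneration added for 1 h at room temperature. Detection reagent added for 20 min; luciferin light read as relative luminescence units.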
# [3] = target: Cytochrome P450 2C9 (Homo sapiens) (UniProt P11712); assay: Cytochrome P450 family 2 subfamily C member 9 (CYP2C9) small molecule antagonists: luciferase biochemical (cell-free) qHTS assay (AID 1645842; active = well fitted curve in the direction sought with a large enough effect in the repeat runs; an effect the other way counts as inactive or inconclusive; also: nearly all actives have a fitted effect of over 55% in size; also: potency is read from the fitted curve at half-maximal effect; as to activity change, negative = inhibition: series mostly up to about 57 µM)
# Cytochrome P450 2C9 (Homo sapiens), sequence (P11712 whole entry, looked up): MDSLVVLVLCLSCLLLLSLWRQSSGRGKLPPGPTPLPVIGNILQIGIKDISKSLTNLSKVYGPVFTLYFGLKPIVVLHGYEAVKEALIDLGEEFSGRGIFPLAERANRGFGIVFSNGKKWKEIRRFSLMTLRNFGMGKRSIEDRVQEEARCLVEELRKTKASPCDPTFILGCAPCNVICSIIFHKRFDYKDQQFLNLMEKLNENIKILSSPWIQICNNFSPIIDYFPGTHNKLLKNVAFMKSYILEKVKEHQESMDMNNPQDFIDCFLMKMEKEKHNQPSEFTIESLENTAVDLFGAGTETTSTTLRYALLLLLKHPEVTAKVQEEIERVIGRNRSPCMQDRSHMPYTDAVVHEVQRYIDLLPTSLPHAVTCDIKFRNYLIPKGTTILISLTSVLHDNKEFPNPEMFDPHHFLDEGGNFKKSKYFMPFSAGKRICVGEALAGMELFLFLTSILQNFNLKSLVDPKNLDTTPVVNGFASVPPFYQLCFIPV
# Outline: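 Luminescence, after 20 min with luciferin detection reagent, reflected CYP2C9 turnover during a 1 h NADPH-driven reaction at 37C. Enzyme-substrate mix contained 0.4% bovine serum albumin and was preincubated with compound 10 min at room temperature.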
# [4] = Primary qHTS for inhibitors of nuclear receptor binding SET domain protein 2 (NSD2) in an isogenic RCH-ACV NSD2 p.E1099K mutant (9B) (AID 1645876); also: nearly all actives have a fitted effect of over 70% in size; also: potency is read from the fitted curve at half-maximal effect
# [5] = Primary qHTS for inhibitors of nuclear receptor binding SET domain protein 2 (NSD2) in an RCH-ACV wild type WT cells (2C) (AID 1645877); also: nearly all actives have a fitted effect of over 70% in size; also: potency is read from the fitted curve at half-maximal effect
smiles,measurement,setting,value
CC(C(=O)Nc1cc(C#N)ccc1CCCC(=O)O)c1ccc(F)c2ccccc12 (stereo not drawn),Potency,[1],inactive
same,Potency,[2],inactive
same,Potency,[3],0.536 µM (active)
same,Potency,[4],inactive
same,Potency,[5],inactive
Cc1ccc2[nH]c(=O)c(C3=NN(C(=O)CCC(=O)O)C(c4ccc(Br)cc4)C3)c(-c3ccccc3)c2c1 (stereo not drawn),Potency,[1],inactive
same,Potency,[2],inactive
same,Potency,[3],26.8 µM (active)
same,Potency,[4],inactive
same,Potency,[5],inactive
O=C(O)[C@H]1Cc2ccccc2CN1,"activity change, negative = inhibition",[1],5.95% [at 12.4 µM]
same,"activity change, negative = inhibition",[2],4.56% [at 11.5 µM]
same,"activity change, negative = inhibition",[3],2.02% [at 11.5 µM]
same,outcome,[4],inactive [at 4.96 µM]
same,outcome,[5],inactive [at 4.96 µM]
Cc1ccccc1-c1cc(N2CCN(C)CC2)ncc1N(C)C(=O)C(C)(C)c1cc(C(F)(F)F)cc(C(F)(F)F)c1,Potency,[1],inactive
same,Potency,[2],15.1 µM (active)
same,Potency,[3],16.9 µM (active)
same,Potency,[4],inactive
same,Potency,[5],inactive
Cc1oc(S(=O)(=O)N2CCCCC2)cc1NC(=O)Nc1ccccc1,Potency,[1],inactive
same,Potency,[2],12 µM (active)
same,Potency,[3],6.01 µM (active)
same,Potency,[4],inactive
same,Potency,[5],inactive
COc1ccc(NC(=O)c2ccc(-c3ccc(C(N)=O)cc3C)cc2)cc1N1CCN(C)CC1,Potency,[1],inactive
same,Potency,[2],inactive
same,Potency,[3],inactive
same,Potency,[5],14.5 µM (active)
Cc1ccc(-n2nc(C(C)(C)C)cc2NC(=O)Nc2cc(COc3cccnc3)[nH]n2)cc1,Potency,[1],inactive
same,Potency,[2],15.1 µM (active)
same,Potency,[3],7.56 µM (active)
same,Potency,[4],18.3 µM (active)
same,Potency,[5],9.16 µM (active)
CCC[C@H](N[C@@H](C)C(=O)N1[C@H](C(=O)O)C[C@@H]2CCCC[C@@H]21)C(=O)O,Potency,[1],inactive
same,Potency,[2],inactive
same,Potency,[3],inactive
same,Potency,[4],inactive
same,Potency,[5],inactive
Cc1[nH]c2ccccc2c1CC(=O)N[C@@H](Cc1ccccc1)C(=O)N(C)c1ccccc1,Potency,[1],inactive
same,Potency,[2],16.9 µM (active)
same,Potency,[3],9.52 µM (active)
same,Potency,[5],inactive
COc1ccc(OC)c(C2C(C#N)=C(N)Oc3n[nH]c(-c4ccc5ccccc5c4)c32)c1 (stereo not drawn),Potency,[1],inactive
same,Potency,[2],7.56 µM (active)
same,Potency,[3],10.7 µM (active)
same,Potency,[4],inactive
same,Potency,[5],inactive
O=C(O)CC1CCC(c2ccc(NC(=O)c3nnc(Nc4ccc(F)c(F)c4)o3)cc2)CC1 (stereo not drawn),Potency,[1],inactive
same,Potency,[2],inactive
same,Potency,[3],inactive
same,Potency,[4],inactive
same,Potency,[5],inactive
O=C(O)[C@H](Cc1ccccc1)Oc1ccc(-c2ccccc2)cc1,Potency,[1],inactive
same,Potency,[2],inactive
same,Potency,[3],9.52 µM (active)
same,Potency,[4],inactive
same,Potency,[5],inactive
CCOc1nc2c(N)ncnc2n1CC,Potency,[1],inactive
same,Potency,[2],inactive
same,Potency,[3],inactive
same,Potency,[4],inactive
same,Potency,[5],inactive
